Our source for the growth values is PubChem BioAssay (NCI).

This is part of a sample that, as a whole, favours compounds with a hit. Of some 83,000 tested, about 20% had one in any assay.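 In brief: 96-well plates, 48 h treatment, single concentration, percent growth endpoint.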 Values without a mark were called inactive. The source made the active and inactive calls. Rule for the calls: active = growth percent below 10; inactive = the rest.

What all share (assay): NCI-60 one-dose screen, 48 h (100 = growth as untreated, 0 = no growth, -100 = all killed)
One assay relates to NCI-H23 lung. The conditions noted are these: 10 µM unless noted.
A further assay has as its system NCI-H226 lung. The conditions noted are these: 10 µM unless noted.
For another assay, the system named is NCI-H322M lung. The conditions noted are these: 10 µM unless noted.
The subject of the next assay is HOP-62 NSCLC. The note with it: 10 µM unless noted.
Another assay concerns NCI-H460 lung. The conditions noted are these: 10 µM unless noted.
The subject of the next assay is HOP-92 NSCLC. The note with it: 10 µM unless noted.
The next assay concerns 786-0 renal. The note with it: 10 µM unless noted.
A further assay has as its system COLO 205 colon. The conditions noted are these: 10 µM unless noted.
The subject of the next assay is DU-145 prostate. The conditions noted are these: 10 µM unless noted.
For the next assay, the system named is K-562 leukemia. The note with it: 10 µM unless noted.
Another assay concerns MDA-MB-231 breast. The conditions noted are these: 10 µM unless noted.
A further assay deals with RXF 393 renal. The conditions noted are these: 10 µM unless noted.
A further assay relates to SF-268 CNS. The conditions noted are these: 10 µM unless noted.
A further assay relates to SF-295 CNS. The note with it: 10 µM unless noted.
A further assay relates to SF-539 CNS. The note with it: 10 µM unless noted.
For another assay, the system named is UACC-257 melanoma. The conditions noted are these: 10 µM unless noted.
Another assay deals with M14 melanoma. The note with it: 10 µM unless noted.
For another assay, the system named is MALME-3M melanoma. The note with it: 10 µM unless noted.
In a further assay the test system is NCI-H522 lung. The note with it: 10 µM.

For `CCOC(CNCc1cc(C)c2[nH]c3ccccc3c2c1C)OCC`, the growth in the assay with NCI-H23 lung was 82.2%; in the assay on NCI-H226 lung, 70%; in the assay with NCI-H322M lung, 83.2%; with HOP-62 NSCLC, 98.1%; with NCI-H460 lung, 89.1%; in the assay with HOP-92 NSCLC, 64.1%. Moreover, the growth is 65% in the assay on 786-0 renal; -25.4% (active) in the assay on COLO 205 colon; 109% with DU-145 prostate; 34.3% in the assay on K-562 leukemia; 63% in the assay on MDA-MB-231 breast; 73.2% in the assay with RXF 393 renal. Besides, the growth in the assay with SF-268 CNS is 86.2%; with SF-295 CNS it was 60.2%; in the assay on SF-539 CNS it was 83.7%; in the assay on UACC-257 melanoma it was 76%; in the assay on M14 melanoma it was 64.9%.
Take `Clc1ccc2nc(CI)c(CI)nc2c1`: the growth in the assay on NCI-H23 lung is 85.8%; in the assay with NCI-H226 lung, 56.4%; in the assay with NCI-H322M lung, 83.7%; with HOP-62 NSCLC, 94.3%; in the assay on NCI-H460 lung, 118%; with HOP-92 NSCLC, 19.3%. The growth in the assay with 786-0 renal was 0.747% (active); in the assay with COLO 205 colon, 0% (active); in the assay on DU-145 prostate, 86.1%; with K-562 leukemia, -20.1% (active); in the assay on MALME-3M melanoma, 74.6%; in the assay on MDA-MB-231 breast, 74.4%. The growth with SF-268 CNS is 73.7%; in the assay on SF-295 CNS it was 88.8%; with SF-539 CNS it was 100%; in the assay with UACC-257 melanoma it was 86.2%; in the assay on M14 melanoma, 48.9%.
Take `COc1ccc(C2=NN(C(C)=O)C(c3c(C)nn(-c4ccccc4)c3N3CCOCC3)C2)cc1` (stereo not given): the growth was 100% in the assay with NCI-H23 lung; 92.1% in the assay on NCI-H226 lung; 101% in the assay with NCI-H322M lung; 87.9% in the assay with HOP-62 NSCLC; 98.7% with NCI-H460 lung; 86.9% in the assay on HOP-92 NSCLC. Moreover, the growth in the assay with 786-0 renal was 93%; in the assay with COLO 205 colon, 90.9%; in the assay with DU-145 prostate it was 107%; with K-562 leukemia, 99%; with MALME-3M melanoma, 106%; with MDA-MB-231 breast it was 98.1%. Besides, the growth in the assay on RXF 393 renal was 98.7%; in the assay with SF-268 CNS, 95%; in the assay with SF-295 CNS, 93.9%; with SF-539 CNS it was 93.7%; in the assay on UACC-257 melanoma it was 86.3%; in the assay on M14 melanoma, 94.8%.
In the case of `CCOc1cc(/C=C/C(=O)CC(=O)/C=C/c2ccc(OC(=O)CNc3nc4ccc(OC)cc4s3)c(OCC)c2)ccc1OC(=O)CNc1nc2ccc(OC)cc2s1`, the growth in the assay on NCI-H23 lung is 55.7%; in the assay on NCI-H226 lung, 64.5%; in the assay on NCI-H322M lung, 88.6%; in the assay with HOP-62 NSCLC it was 63.9%; in the assay with NCI-H460 lung it was 57.5%; with HOP-92 NSCLC it was 90.9%. In addition, the growth in the assay on 786-0 renal is 32.2%; in the assay on COLO 205 colon, 109%; in the assay on DU-145 prostate, 15.5%; in the assay on K-562 leukemia, 2.04% (active); with MALME-3M melanoma, 94.4%; in the assay with MDA-MB-231 breast, 64.5%. For the same compound, the growth is -29.9% (active) in the assay on RXF 393 renal; 26% with SF-268 CNS; 63.5% in the assay on SF-295 CNS; 3.65% (active) in the assay with SF-539 CNS; 67.6% in the assay with UACC-257 melanoma; 21.1% in the assay with M14 melanoma.
For the compound `O=C(/C=C/c1ccc(C(F)(F)F)cc1)c1ccc(Nc2nc(NCCO)nc(NCCO)n2)cc1`, the growth with NCI-H23 lung was 84.3%; with NCI-H226 lung, 75.3%; with NCI-H322M lung, 74.8%; in the assay on HOP-62 NSCLC, 22.3%; with NCI-H460 lung, 82.8%; in the assay on HOP-92 NSCLC, 99.3%. In addition, the growth with 786-0 renal was 30.4%; in the assay with COLO 205 colon, 37.3%; with DU-145 prostate, 52.9%; in the assay on K-562 leukemia it was 11.7%; with MALME-3M melanoma, 66.2%; in the assay on MDA-MB-231 breast it was 71%. The growth in the assay on RXF 393 renal is 74.2%; with SF-268 CNS it was 54%; in the assay on SF-295 CNS, 44.6%; with SF-539 CNS, 29.3%; with UACC-257 melanoma it was 80.8%; with M14 melanoma, 65.4%.
As to `COc1ccc2c(c1)sc1nc(-c3ccc(N(C)C)cc3)cn12`, the growth is 99.2% with NCI-H23 lung; 139% with NCI-H226 lung; 98.2% in the assay with NCI-H322M lung; 105% in the assay with HOP-62 NSCLC; 85% in the assay on NCI-H460 lung; 34.3% in the assay on HOP-92 NSCLC. The growth is 89.7% in the assay with 786-0 renal; 93.7% with COLO 205 colon; 103% in the assay on DU-145 prostate; 80% in the assay with K-562 leukemia; 112% with MALME-3M melanoma; 122% with MDA-MB-231 breast. Moreover, the growth is 114% with RXF 393 renal; 93.1% in the assay with SF-268 CNS; 98.7% in the assay on SF-295 CNS; 99.4% in the assay on SF-539 CNS; 95.8% with UACC-257 melanoma; 103% in the assay with M14 melanoma.
For `CC(=O)c1nn(-c2ccccc2)c(=Nc2ccccc2)cc1C`, the growth in the assay on NCI-H23 lung is 107%; in the assay on NCI-H226 lung, 98.1%; in the assay on NCI-H322M lung, 103%; with HOP-62 NSCLC, 91.7%; with NCI-H460 lung, 101%; with HOP-92 NSCLC it was 55.2%. Further, the growth was 107% in the assay on 786-0 renal; 109% in the assay with COLO 205 colon; 107% with DU-145 prostate; 97.3% in the assay on K-562 leukemia; 120% with MALME-3M melanoma; 90.2% in the assay on MDA-MB-231 breast. In addition, the growth with RXF 393 renal was 102%; in the assay with SF-268 CNS, 114%; in the assay with SF-295 CNS, 86.9%; in the assay with SF-539 CNS, 107%; in the assay with M14 melanoma it was 120%.
For `O=C1Nc2ccc(Cl)cc2/C1=C/c1cccs1`, the growth was 88.9% in the assay on NCI-H23 lung; 88.7% in the assay on NCI-H226 lung; 90.5% in the assay on NCI-H322M lung; 80.8% with HOP-62 NSCLC; 93.7% with HOP-92 NSCLC; 96.2% in the assay with NCI-H522 lung. For the same compound, the growth in the assay with 786-0 renal was 108%; with COLO 205 colon, 117%; in the assay with DU-145 prostate it was 105%; in the assay on K-562 leukemia, 103%; in the assay on MALME-3M melanoma, 95.9%; with MDA-MB-231 breast, 70.6%. The growth with RXF 393 renal is 94.3%; with SF-268 CNS, 88.8%; with SF-295 CNS, 94.3%; in the assay with SF-539 CNS it was 85.3%; in the assay with M14 melanoma, 101%.
